Compound activity (PubChem BioAssay)
TRHR enhancer-1 – qHTS for Small Molecule Agonists and Allosteric Enhancers of Human TRH Receptor: Primary Screen for Enhancers. Thyrotropin-releasing hormone receptor (Homo sapiens), P34981. TRHR cells, fluo-8 calcium fluorescence, EC20 TRH enhancement. enhancement, % at 2 µM. hit rate 0.66% among 360,000. AID 493056, 2011; in the data active = enhancement above about 30%
Target sequence (P34981 whole entry, looked up): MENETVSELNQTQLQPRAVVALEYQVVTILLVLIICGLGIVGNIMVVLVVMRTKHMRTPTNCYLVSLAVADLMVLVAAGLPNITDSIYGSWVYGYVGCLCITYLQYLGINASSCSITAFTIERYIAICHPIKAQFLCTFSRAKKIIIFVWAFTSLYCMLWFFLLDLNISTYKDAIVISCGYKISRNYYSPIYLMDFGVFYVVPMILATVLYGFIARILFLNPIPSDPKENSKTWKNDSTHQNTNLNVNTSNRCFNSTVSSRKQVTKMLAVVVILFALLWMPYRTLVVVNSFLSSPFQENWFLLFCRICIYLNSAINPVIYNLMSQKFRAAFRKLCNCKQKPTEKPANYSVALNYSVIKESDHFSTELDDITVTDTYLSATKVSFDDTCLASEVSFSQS
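TRHR-expressing cells loaded with fluo-8 calcium dye were read kinetically (ex 480/em 530) during compound addition, then stimulated with an EC20 of TRH (10 nM final). Enhancement of the Gq-mediated intracellular calcium response was scored.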
D1 PAM – Potentiators of Human D1 Dopamine Receptor: qHTS. hit rate 0.036% among 360,000. D(1A) dopamine receptor (Homo sapiens), P21728. potentiation, % at 10 µM. AID 504651, 2011. HEK293 TREx D1 cells, calcium flux, dopamine EC20 potentiation; in the data active = potentiation above about 30%
D1 agonist – Allosteric Agonists of the Human D1 Dopamine Receptor: qHTS; HEK293 T-REx D1 cells, calcium flux, agonist mode; activation, % at 2 µM; AID 504660, 2011; hit rate 1% among 360,000
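Agonism was scored from calcium flux recorded over 180 s (1 read/s) after pintool compound addition, following a 10-cycle baseline. Cells were inducible force-coupled HEK293 TREx D1, plated overnight at 30 C and loaded with no-wash calcium dye.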
D1 antagonist – Antagonist of Human D 1 Dopamine Receptor: qHTS; HEK293 TREx D1 cells, calcium flux, dopamine EC80; active compounds read low; hit rate 3.2% among 360,000; AID 504652, 2011; D(1A) dopamine receptor (Homo sapiens), P21728; activity change, negative = inhibition, % at 10 µM; in the data active = activity change below about -30%
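HEK293 T-REx cells expressing inducible, force-coupled D1 receptor; no-wash Ca dye, 30–90 min RT. Cmpd → 180 s read at 1 Hz → EC80 DA → 180 s read.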
TRHR agonist-1 – qHTS for Small Molecule Agonists and Allosteric Enhancers of Human TRH Receptor: Primary Screen for Agonists | hit rate 0.18% among 360,000 | TRHR cells, calcium flux fluo-8, FDSS agonist mode | activation, % at 2 µM | AID 493084, 2011 | Thyrotropin-releasing hormone receptor (Homo sapiens), P34981
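TRHR-expressing cells, plated overnight in medium with 10% serum, were loaded with fluo-8 calcium dye at room temperature. After a 10 s baseline, library compound was pin-added and calcium release was recorded kinetically (ex 480/em 530) as agonist response.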
TRHR enhancer-2 – qHTS for Small Molecule Agonists and Allosteric Enhancers of Human TRH Receptor: Confirmation Screen for Enhancers | shares compounds with TRHR enhancer-1 | TRH receptor cell assay, enhancer confirmation qHTS | activity change, negative = inhibition, % at 46.1 µM | 970 tested, under 10 active | AID 493076, 2011; active = well fitted curve in the direction sought with a large enough effect; inconclusive = small, poorly fitted or top-dose-only effect, or another doubt; inactive = no such curve, though single readings can be large; an effect the other way counts as inactive or inconclusive;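 note: compound effect scored on response to added TRH at EC20 of 10 nM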
TRHR agonist-2 – qHTS for Small Molecule Agonists and Allosteric Enhancers of Human TRH Receptor: Confirmation Screen for Agonists | TRHR-expressing cells, agonist activation read-out | AID 493078, 2011 | Potency, µM (series often up to 46.1 µM), most hits filed as activators | hit rate 8% among 970 | shares compounds with TRHR enhancer-1; active = well fitted curve in the direction sought with a large enough effect; inconclusive = small, poorly fitted or top-dose-only effect, or another doubt; inactive = no such curve, though single readings can be large; an effect the other way counts as inactive or inconclusive; note: nearly all actives have a fitted effect of over 75% in size
Large screens that a line does not name were inactive (follow-up assays come after a bar, where shown). Most compounds without a hit are left out; they make up all but 4.7% or so of the library. Cut-off read from the data, not from the text of the source, unless noted: active = activation above about 30%; inactive = the rest.

O=C1c2ccccc2C(O)N1c1ccccc1 (configuration not stated)	TRHR agonist-1 31 | TRHR enhancer-2 inactive | TRHR agonist-2 inactive
CC(=O)N1CC(C)Oc2ccc(S(=O)(=O)NC(CC(=O)O)c3ccccc3)cc21 (configuration not stated)	TRHR enhancer-1 43.6 | TRHR enhancer-2 inactive | TRHR agonist-2 inactive
Cc1ccccc1-c1noc(-c2ccc(NC3CCCC3)c([N+](=O)[O-])c2)n1	none
Cc1ccc2[nH]c(=O)c3cc(C(=O)NCCc4ccc(Cl)cc4)sc3c2c1	TRHR enhancer-1 57.2 | TRHR enhancer-2 inactive | TRHR agonist-2 inactive
O=C(Nc1sc2c(c1C(=O)NCc1ccco1)CCCC2)c1cc(=O)c2cc(Cl)ccc2o1	none
OCC1(CCOc2ccccc2)CCN(Cc2ccncc2)CC1	none
O=C(N/C(=C/c1ccc(Br)cc1)C(=O)N1CCOCC1)c1ccc(Br)o1	TRHR enhancer-1 97.4 | TRHR enhancer-2 inactive | TRHR agonist-2 inactive
COc1ccc(C2(C(=O)NC(C)C)CCCC2)cc1OC	TRHR enhancer-1 52 | TRHR enhancer-2 inactive | TRHR agonist-2 inactive
CCOC(=O)/C(C#N)=C/c1cccc(F)c1	TRHR agonist-1 43.2 | TRHR enhancer-2 inactive | TRHR agonist-2 inactive
CCOc1ccc(NC(=O)c2sc3nc4n(c(=O)c3c2C)CCCC4)cc1	none
COc1ccc([N+](=O)[O-])cc1NC(=O)c1cn(-c2ccc(Cl)cc2)c(=O)c2ccccc12	TRHR enhancer-1 72 | TRHR enhancer-2 inconclusive | TRHR agonist-2 inactive
CCOC(=O)C1CCN(C(=O)c2cc3c(ccc4ccccc43)o2)CC1	TRHR enhancer-1 42 | TRHR enhancer-2 inactive | TRHR agonist-2 inactive
CCCCOc1ccc(OCCSc2nc3ccccc3n2CC(=O)O)cc1	TRHR enhancer-1 56 | TRHR enhancer-2 inactive | TRHR agonist-2 inactive
COc1cc(CNCc2ccccn2)ccc1OCC(=O)NC1CCCCC1	TRHR enhancer-1 45 | TRHR enhancer-2 inactive | TRHR agonist-2 inactive
Cc1cc(=O)n(Cc2ccccc2)c2c1c(C)nn2C	none
COc1ccc(NC(=O)COc2ccc(Br)cc2)c(OC)c1	none
Cc1ccc(-c2noc(CCC(=O)Nc3ccc(F)cc3Cl)n2)cc1	none
Cc1ccc2c(c1)-c1c(cnn1CC(=O)O)CO2	none
CCOC(=O)C1C(=O)CC(C)(O)C(C(=O)OCC)C1c1ccc(F)cc1 (configuration not stated)	none
Cc1nc2c(c(C)nn2C(C)(C)C)c(C)c1CCC(=O)Nc1ccc(Br)cc1Br	none
COc1ccc(C(=O)NNC(=O)c2ccc3ccccc3c2O)cc1	none
Nc1nc(SCc2c(Cl)cccc2Cl)n[nH]1	TRHR enhancer-1 44.9 | TRHR enhancer-2 inactive | TRHR agonist-2 inactive
S=C(NC1CCCCC1)N1CCN(c2ccccn2)CC1	TRHR enhancer-1 43.5 | TRHR enhancer-2 inactive | TRHR agonist-2 inactive
Cc1cc(-n2c(SCc3ccccc3F)nc3n[nH]c(C)c3c2=N)ccc1Cl	TRHR enhancer-1 54.0 | TRHR enhancer-2 inactive | TRHR agonist-2 inactive
CN1c2cccc3cccc(c23)N(C)C1c1cccs1	none
Cc1ccsc1/C=N/NC(=O)c1ccncc1	none
